# Results from publication PMC7862700, “An all-to-all approach to the identification of sequence-specific readers for epigenetic DNA modifications on cytosine”.
# Assays:
# Assay in all cases: DAPPL (digital affinity profiling via proximity ligation, sequencing); 10 mM Tris-HCl pH 7.5, 50 mM NaCl, 1 mM DTT, 4% glycerol, room temperature, 30 min; GST-TFs on glutathione beads, 16-mer random dsDNA library, 0.1% formaldehyde crosslink after washing; high values mean tight binding
# Settings in all cases: protein: recombinant; tags: N-terminal GST; dsDNA, one strand shown
# [1] = molecular target: T1, ELK4 (Homo sapiens, UniProt P28324-2 1-405)
# T1 sequence: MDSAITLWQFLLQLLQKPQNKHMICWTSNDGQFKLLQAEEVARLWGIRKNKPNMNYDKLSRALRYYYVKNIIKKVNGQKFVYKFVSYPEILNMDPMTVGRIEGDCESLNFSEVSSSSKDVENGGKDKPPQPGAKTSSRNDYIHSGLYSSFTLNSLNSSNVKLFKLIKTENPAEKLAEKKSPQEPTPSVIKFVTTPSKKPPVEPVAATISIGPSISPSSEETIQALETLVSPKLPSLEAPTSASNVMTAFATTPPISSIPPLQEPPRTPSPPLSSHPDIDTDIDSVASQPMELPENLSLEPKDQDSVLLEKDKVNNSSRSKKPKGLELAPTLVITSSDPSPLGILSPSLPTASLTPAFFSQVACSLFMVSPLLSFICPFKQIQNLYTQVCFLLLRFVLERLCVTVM
# Method in brief: (§1)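 Beads coated with glutathione captured GST-fused human transcription factors that had been expressed in yeast, and the factors were then given DNA barcodes and pooled with a tag-only sample. The pools were incubated with 200 nmole of a random double-stranded 16-mer DNA library in Tris/NaCl/DTT/glycerol buffer for 30 min at room temperature, washed, crosslinked with 0.1% formaldehyde and proximity-ligated with BsaI/T4 ligase at 37 °C for 1 h. PCR amplification and Illumina NextSeq500 sequencing came last. Binding signal is each hexamer's read frequency for a factor divided by its frequency for the tag-only sample.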
# [2] = molecular target: T2, ELF3 (Homo sapiens, UniProt P78545 1-371)
# T2 sequence: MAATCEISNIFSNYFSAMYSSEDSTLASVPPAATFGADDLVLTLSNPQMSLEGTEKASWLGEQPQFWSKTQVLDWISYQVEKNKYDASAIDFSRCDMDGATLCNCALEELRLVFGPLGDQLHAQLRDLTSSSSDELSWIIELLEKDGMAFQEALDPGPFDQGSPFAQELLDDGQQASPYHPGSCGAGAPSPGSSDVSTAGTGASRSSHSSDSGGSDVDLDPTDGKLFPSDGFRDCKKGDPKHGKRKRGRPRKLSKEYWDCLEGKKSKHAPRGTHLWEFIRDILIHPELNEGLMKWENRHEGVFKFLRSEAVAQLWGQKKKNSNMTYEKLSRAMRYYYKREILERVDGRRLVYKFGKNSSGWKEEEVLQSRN
# Method in brief: as §1
# [3] = molecular target: ETV1 (Homo sapiens, UniProt P50549 1-477)
# Chain of ETV1 (P50549 whole entry): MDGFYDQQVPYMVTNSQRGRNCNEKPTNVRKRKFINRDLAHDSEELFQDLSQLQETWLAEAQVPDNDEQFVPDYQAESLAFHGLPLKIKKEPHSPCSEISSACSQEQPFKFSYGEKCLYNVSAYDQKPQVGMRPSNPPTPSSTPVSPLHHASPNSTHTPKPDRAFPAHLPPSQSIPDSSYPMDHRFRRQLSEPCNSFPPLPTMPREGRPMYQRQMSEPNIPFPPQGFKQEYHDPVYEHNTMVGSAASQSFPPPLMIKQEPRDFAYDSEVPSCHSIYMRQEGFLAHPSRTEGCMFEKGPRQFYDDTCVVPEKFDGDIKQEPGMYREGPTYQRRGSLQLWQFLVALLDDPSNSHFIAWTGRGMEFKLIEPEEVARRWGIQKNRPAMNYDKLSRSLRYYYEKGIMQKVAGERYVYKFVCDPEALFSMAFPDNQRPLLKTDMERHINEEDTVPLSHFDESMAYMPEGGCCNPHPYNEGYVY
# Method in brief: as §1
# [4] = molecular target: T3, ERF (Homo sapiens, UniProt P50548 1-548)
# T3 sequence: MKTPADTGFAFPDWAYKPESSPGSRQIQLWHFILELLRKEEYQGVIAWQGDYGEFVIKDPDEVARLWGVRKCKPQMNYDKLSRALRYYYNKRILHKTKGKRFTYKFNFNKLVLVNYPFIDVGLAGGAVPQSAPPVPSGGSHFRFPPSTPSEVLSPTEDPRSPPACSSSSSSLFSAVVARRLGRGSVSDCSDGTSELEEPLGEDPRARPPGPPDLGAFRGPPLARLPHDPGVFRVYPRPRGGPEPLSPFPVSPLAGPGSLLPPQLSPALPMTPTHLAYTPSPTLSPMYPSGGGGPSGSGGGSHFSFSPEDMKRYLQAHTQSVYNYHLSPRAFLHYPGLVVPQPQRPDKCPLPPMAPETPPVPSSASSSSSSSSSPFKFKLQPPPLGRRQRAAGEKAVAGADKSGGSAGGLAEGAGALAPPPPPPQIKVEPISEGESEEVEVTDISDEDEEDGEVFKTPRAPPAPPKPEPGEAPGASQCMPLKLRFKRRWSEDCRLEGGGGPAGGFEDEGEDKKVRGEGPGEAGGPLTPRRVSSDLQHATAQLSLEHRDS
# Method in brief: as §1
# [5] = molecular target: T4, ETV3L (Homo sapiens, UniProt Q6ZN32 1-361)
# T4 sequence: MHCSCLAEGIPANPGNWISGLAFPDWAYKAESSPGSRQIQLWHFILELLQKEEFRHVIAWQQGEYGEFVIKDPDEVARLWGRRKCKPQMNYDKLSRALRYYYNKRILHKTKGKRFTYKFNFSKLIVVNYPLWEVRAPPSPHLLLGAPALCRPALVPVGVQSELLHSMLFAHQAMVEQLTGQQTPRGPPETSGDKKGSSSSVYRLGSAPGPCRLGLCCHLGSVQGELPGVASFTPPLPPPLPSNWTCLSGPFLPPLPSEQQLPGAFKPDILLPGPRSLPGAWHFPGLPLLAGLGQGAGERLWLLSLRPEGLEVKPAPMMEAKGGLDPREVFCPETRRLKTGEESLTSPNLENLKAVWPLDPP
# Method in brief: as §1
# [6] = molecular target: T5, ETS2 (Homo sapiens, UniProt P15036 1-469)
# T5 sequence: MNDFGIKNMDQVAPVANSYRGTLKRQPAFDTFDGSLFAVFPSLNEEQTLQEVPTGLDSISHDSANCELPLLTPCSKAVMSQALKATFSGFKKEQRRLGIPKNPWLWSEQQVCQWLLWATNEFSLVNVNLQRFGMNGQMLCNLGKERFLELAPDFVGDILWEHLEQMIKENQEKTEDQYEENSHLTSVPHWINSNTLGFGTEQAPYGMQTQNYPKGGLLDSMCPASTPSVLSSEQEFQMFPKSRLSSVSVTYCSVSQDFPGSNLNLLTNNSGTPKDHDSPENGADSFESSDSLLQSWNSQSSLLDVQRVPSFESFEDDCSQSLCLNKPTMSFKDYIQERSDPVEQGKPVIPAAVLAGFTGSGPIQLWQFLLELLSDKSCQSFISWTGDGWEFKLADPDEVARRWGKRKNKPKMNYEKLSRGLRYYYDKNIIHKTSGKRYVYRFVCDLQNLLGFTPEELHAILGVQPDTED
# Method in brief: as §1
# [7] = molecular target: T6, SPDEF (Homo sapiens, UniProt O95238 1-335)
# T6 sequence: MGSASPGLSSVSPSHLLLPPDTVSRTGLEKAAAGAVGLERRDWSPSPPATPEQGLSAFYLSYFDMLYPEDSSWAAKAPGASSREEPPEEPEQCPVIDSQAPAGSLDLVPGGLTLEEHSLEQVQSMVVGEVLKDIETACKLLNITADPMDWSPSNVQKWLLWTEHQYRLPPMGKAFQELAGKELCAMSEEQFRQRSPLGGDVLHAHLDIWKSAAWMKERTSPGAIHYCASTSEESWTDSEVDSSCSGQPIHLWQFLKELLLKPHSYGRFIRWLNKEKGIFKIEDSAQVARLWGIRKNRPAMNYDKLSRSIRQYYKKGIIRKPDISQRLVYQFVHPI
# Method in brief: as §1
# [8] = molecular target: T7, ETV7 (Homo sapiens, UniProt Q9Y603 1-341)
# T7 sequence: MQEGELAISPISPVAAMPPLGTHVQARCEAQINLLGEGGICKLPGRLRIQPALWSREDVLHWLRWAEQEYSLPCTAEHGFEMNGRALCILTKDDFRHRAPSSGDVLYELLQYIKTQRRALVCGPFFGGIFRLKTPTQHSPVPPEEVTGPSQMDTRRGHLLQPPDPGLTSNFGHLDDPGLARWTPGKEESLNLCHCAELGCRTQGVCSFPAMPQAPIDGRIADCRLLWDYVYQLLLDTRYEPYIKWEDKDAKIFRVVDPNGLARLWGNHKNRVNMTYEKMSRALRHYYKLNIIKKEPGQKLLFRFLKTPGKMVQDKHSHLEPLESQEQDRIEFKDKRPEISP
# Method in brief: as §1
# [9] = molecular target: T8, ETV3 (Homo sapiens, UniProt P41162-2 1-143)
# T8 sequence: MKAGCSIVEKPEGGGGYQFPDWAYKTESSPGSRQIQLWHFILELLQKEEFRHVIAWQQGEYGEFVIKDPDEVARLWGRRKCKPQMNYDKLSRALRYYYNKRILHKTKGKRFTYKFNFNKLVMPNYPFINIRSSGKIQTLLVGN
# Method in brief: as §1
# [10] = molecular target: ETV6 (Homo sapiens, UniProt P41212 1-452)
# Chain of ETV6 (P41212 whole entry): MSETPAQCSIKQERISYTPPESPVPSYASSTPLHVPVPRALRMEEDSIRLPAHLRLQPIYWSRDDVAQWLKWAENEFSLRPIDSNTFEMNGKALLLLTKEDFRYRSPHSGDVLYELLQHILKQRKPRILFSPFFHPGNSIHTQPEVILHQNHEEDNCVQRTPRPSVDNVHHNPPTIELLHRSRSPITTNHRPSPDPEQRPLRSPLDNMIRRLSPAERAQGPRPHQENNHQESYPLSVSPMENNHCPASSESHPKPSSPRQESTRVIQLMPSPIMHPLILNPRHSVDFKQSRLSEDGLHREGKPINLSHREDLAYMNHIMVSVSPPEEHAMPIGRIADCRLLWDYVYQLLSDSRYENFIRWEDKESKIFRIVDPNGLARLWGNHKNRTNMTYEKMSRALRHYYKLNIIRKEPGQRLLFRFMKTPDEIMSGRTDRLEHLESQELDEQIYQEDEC
# Method in brief: as §1
sequence,measurement,setting,value
CGTTTA,binding signal,[1],"1.15 fold enrichment (6-mer frequency, TF over GST control)"
same,binding signal,[2],"1.09 fold enrichment (6-mer frequency, TF over GST control)"
same,binding signal,[3],"1.12 fold enrichment (6-mer frequency, TF over GST control)"
same,binding signal,[4],"1.05 fold enrichment (6-mer frequency, TF over GST control)"
same,binding signal,[5],"1.1 fold enrichment (6-mer frequency, TF over GST control)"
same,binding signal,[6],"1.16 fold enrichment (6-mer frequency, TF over GST control)"
same,binding signal,[7],"1.14 fold enrichment (6-mer frequency, TF over GST control)"
same,binding signal,[8],"1.12 fold enrichment (6-mer frequency, TF over GST control)"
same,binding signal,[9],"1.05 fold enrichment (6-mer frequency, TF over GST control)"
same,binding signal,[10],"1.14 fold enrichment (6-mer frequency, TF over GST control)"
